Measured values taken from PubChem BioAssay (NCATS).
Several values for one entry are separate records, joined by “and”; a condition that tells them apart may be missing. Equal entries are not always repeated. Inconclusive results are not listed. Activity calls are given as the source filed them. Unless noted, calls follow the shape of the dose curve; as a rule, active = well fitted curve in either direction with a large enough effect (not every such curve was filed as active); inconclusive = small, poorly fitted or top-dose-only effect, or another doubt; inactive = flat fitted curve, though single readings scatter.

Experiments:
[1] = biological target: Lysosomal acid glucosylceramidase (Homo sapiens) (UniProt P04062); test: Glucocerebrosidase-p2 (AID 348; in the data active = potency below about 10 µM; also: potency is read from the fitted curve at half-maximal effect); conditions: purified GBA, blue fluorogenic substrate, 40 min
How it was run: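 Compounds titrated from 0.6 nM upwards against 0.2 nM enzyme in pH 5.9 citric acid/KH2PO4, taurocholate, tween-20; blue fluorogenic substrate 80 uM, 40 min room temperature, stopped and read Ex 365/Em 440 for AC50.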

[2] = AP1 Signaling Pathway (AID 357); conditions: ME-180 AP-1-bla reporter, EGF-induced, beta-lactamase ratio, 5 h; series mostly up to 17.2 µM; also: % is scaled to controls: 0 for no effect and ±100 for the full control effect
How it was run: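 AP-1-bla ME-180 cells with beta-lactamase reporter under AP-1 response element, stimulated with EC50 EGF; compounds titrated, 5 hours at 37 degrees Celsius. CCF4 read at 460/530 nm ratio; positive and negative modulators judged by AC50.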

[3] = biological target: Cytochrome P450 1A2 (Homo sapiens) (UniProt P05177); test: p450-cyp1a2 (AID 410; calls by dose curve;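 also: -100% = full effect of reference inhibitor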); conditions: recombinant CYP1A2, luciferin-ME demethylation, luminescence; series mostly up to 25.6 µM
How it was run: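 Luminescent readout of luciferin formed from Luciferin-ME by human CYP1A2; data normalized against complete inhibition by 57 uM furafylline. Enzyme 20nM, substrate 100uM at Km, 100mM KPO4 buffer, 60 min reaction at room temperature.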

[4] = NFAT Signaling Pathway (AID 444); conditions: Jurkat NFAT-bla M1, carbachol, beta-lactamase ratio, 5 h;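 also: carbachol stimulus at about its EC50 of 1 µM final; % is scaled to controls: 0 for no effect and ±100 for the full control effect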
How it was run: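 Jurkat cells carrying an NFAT-driven β-lactamase reporter and co-transfected muscarinic M1 receptor were treated with compound plus carbachol (1 uM final, an EC50 level) for 5 h at 37 °C. CCF4 loading followed for 1 h at RT; 460/530 nm ratio gave %activity.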

[5] = Stat Signaling Pathway (AID 446); conditions: ME-180 SIE beta-lactamase reporter, IL-6 stimulated, 5 h; series mostly up to 17.2 µM;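 also: ME-180 cervical cancer cells given 40 pM IL-6 alongside compound; SIE-controlled beta-lactamase reporter measured as 460/530 nm FRET emission ratio; % is scaled to controls: 0 for no effect and ±100 for the full control effect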
How it was run: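 ME-180 cells carrying a SIE-driven beta-lactamase reporter are stimulated with 40 pM IL-6 for 5 h at 37C in the presence of compound. The 460/530 nm FRET substrate ratio is read after 2.5 h at RT. Data are normalised to 300 pM IL-6 and to 125 nM JAK inhibitor controls.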

[6] = biological target: Glucocorticoid receptor (Homo sapiens) (UniProt P04150); test: GR-GFP Redistribution (AID 450;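 active = compounds whose dose series gives a full or clear partial fitted curve of increased nuclear translocation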; also: potency is read from the fitted curve at half-maximal effect); conditions: U2OS GR-GFP nuclear translocation, laser cytometry, 2 h
[7] = biological target: Glucocorticoid receptor (Homo sapiens) (UniProt P04150); test: GR-EFC Redistribution (AID 451; calls by dose curve; also: potency is read from the fitted curve at half-maximal effect); conditions: CHO-K1 GR-EFC translocation, beta-gal luminescence, 2 h
How it was run: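 CHO-K1 cells stably expressing nuclear-localized β-gal enzyme acceptor and GR fused C-terminally to the enzyme donor fragment; ligand-driven nuclear translocation restores β-gal by complementation. Compounds titrated up to 46 uM final, 2 h at 37 °C; luminescence read.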

[8] = biological target: Mitogen-activated protein kinase 10 (Mus musculus) (UniProt Q61831); test: JNK3 AlphaScreen Assay (AID 530); conditions: JNK3 lysate, c-Jun phosphorylation; series mostly up to 25.6 µM;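 also: kinase came from lysate of stimulated human HepG2 cells; signal reports phosphorylation of biotinylated GST-cJun 1-79 at Ser73 with 10 µM ATP; % is scaled to controls: 0 for no effect and ±100 for the full control effect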
How it was run: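 Inhibitors reduce antibody binding to phosphorylated biotin-cJun, lowering AlphaScreen luminescence. Lysates from HepG2 cells pre-activated by IL-1beta plus TNF-alpha supplied JNK3; compounds were titrated.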

[9] = biological target: 3',5'-cyclic-AMP phosphodiesterase 4B (Homo sapiens) (UniProt Q07343); test: qHTS Assay for Inhibitors of PDE-IV (AID 607; active = well fitted activation curve with a large enough effect in the main read-out, with a control signal flat, not every such curve was filed as active; also: % of control where 0% means no effect); conditions: HEK293 ACTOne CNG channel cells, membrane potential fluorescence; series mostly up to 22.9 µM
How it was run: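 HEK293 ACTOne cells with CNG channel (1000/well), endogenous PDE4; membrane potential dye, compounds up to 22.9 uM final. Fluorescence Ex 535/Em 590; RO 20-1724 (100 uM final) as reference.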

[10] = Cell Viability - BJ (AID 421; calls by dose curve;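 also: potency is read from the fitted curve at half-maximal effect; cells exposed to compound for 40 hours at 37 °C before readout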); conditions: BJ fibroblast viability, qHTS
How it was run: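 Normal human BJ foreskin fibroblasts, 1500/well in complete medium, treated 40 hr at 37 °C. Cellular ATP by CellTiter-Glo luminescence; normalized to DMSO and 100 uM tamoxifen, AC50 from Hill fit.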

[11] = Cell Viability - Jurkat (AID 426;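 active = dose-dependent loss of cell ATP signal giving a full or clear fitted curve, ranked by lower potency value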; also: potency is read from the fitted curve at half-maximal effect); conditions: qHTS
How it was run: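 qHTS, 1536-well; Jurkat E6-1, 5000 cells/well, complete medium; cpd 40 hr, 37 °C; CellTiter-Glo 20 min RT; luminescence. AC50 by Hill fit.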

[12] = Cell Viability - Hek293 (AID 427;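 active = compounds whose dose-response curve shows a full or clear partial loss of cell viability, called from curve shape rather than a numeric limit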;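 also: potency is read from the fitted curve at half-maximal effect; cells exposed to compound for 40 hours at 37 °C before reading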); conditions: qHTS
How it was run: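 HEK293 cells in complete medium were exposed to compound for 40 hr at 37 °C, then cellular ATP was read by CellTiter-Glo luminescence. Data were normalized to DMSO (basal) and 100 uM tamoxifen (100% inhibition), and AC50 came from Hill fits.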

[13] = Cell Viability - HepG2 (AID 433; calls by dose curve;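 also: potency is read from the fitted curve at half-maximal effect; potency for ATP loss meaning cytotoxicity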); conditions: qHTS
How it was run: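 ATP luminescence (CellTiter-Glo) after 40 h compound exposure, 37 °C, HepG2, 1500 cells/well, complete medium. Normalized: DMSO = basal, 100 uM tamoxifen = 100% inhibition. AC50 via standard Hill equation.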

[14] = Cell Viability - MRC5 (AID 434; calls by dose curve;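 also: potency is read from the fitted curve at half-maximal effect; potency reflects cytotoxicity seen as loss of intracellular ATP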); conditions: MRC5 lung fibroblast viability, qHTS
How it was run: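 MRC5 normal human lung fibroblasts (1500/well) were treated with compounds for 40 hr at 37 °C in complete medium, and viable cells were measured as intracellular ATP by CellTiter-Glo luminescence. AC50 came from Hill fits, normalized to DMSO and 100 uM tamoxifen.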

[15] = Cell Viability - N2a (AID 540; active = well fitted curve in the direction sought with a large enough effect; an effect the other way counts as inactive or inconclusive;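 also: plate controls were DMSO alone for no effect and tamoxifen control for full effect; nearly all actives have a fitted effect of over 45% in size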); conditions: N2a mouse neuroblastoma cell viability; series mostly up to 92.2 µM
How it was run: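 Luminescent ATP signal (CellTiter-Glo, 20 min at room temperature) served as the viability read-out after N2a cells were treated with compounds for 40 hours at 37 °C. Concentration-response data were fitted to the Hill equation for AC50.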

[16] = Cell Viability - NIH 3T3 (AID 541; active = well fitted curve in the direction sought with a large enough effect; an effect the other way counts as inactive or inconclusive;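 also: plate controls were DMSO alone for no effect and tamoxifen positive control for full effect; nearly all actives have a fitted effect of over 25% in size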); conditions: NIH 3T3 cell viability, qHTS; activity change, negative = cytotoxicity: at 92.2 µM (top of the series)
How it was run: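 Luminescent ATP signal (CellTiter-Glo) served as the viability read-out after NIH 3T3 cells were exposed to compounds over a concentration range for 40 hr at 37 °C. Hill-equation modelling of concentration-response data gave AC50.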

[17] = Cell Viability - SH-SY5Y (AID 544; active = well fitted curve in the direction sought with a large enough effect; an effect the other way counts as inactive or inconclusive; also: nearly all actives have a fitted effect of over 55% in size); conditions: SH-SY5Y neuroblastoma cell viability; viability change, negative = cytotoxic: at 92.2 µM (top of the series)
How it was run: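 Luminescent ATP read-out (CellTiter-Glo) measures loss of viable SH-SY5Y neuroblastoma cells after 40 hr compound exposure at 37 °C. AC50 values derive from standard Hill modelling of qHTS concentration-response data.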

[18] = Cell Viability - Renal Proximal Tubule (AID 545; active = well fitted curve in the direction sought with a large enough effect; an effect the other way counts as inactive or inconclusive; also: nearly all actives have a fitted effect of over 40% in size); conditions: renal proximal tubule cells viability, primary cells of rat origin; series mostly up to 91.7 µM
How it was run: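 Rat kidney proximal tubule cells, freshly isolated; 1000 cells/well, 5 hr settle, compound 40 hr 37 °C. CellTiter-Glo 20 min RT, luminescence read. AC50 by standard Hill fit.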

[19] = Cellular Toxicity (caspase-3) HepG2 (AID 654; active = well fitted curve in the direction sought with a large enough effect; an effect the other way counts as inactive or inconclusive;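 also: cells exposed to compound for 16 hours before reading; 0% = DMSO alone and 100% = caspase signal from 100 µM tamoxifen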); conditions: HepG2 caspase-3 activation, luminescence, 0% = DMSO only, 100% = tamoxifen; series mostly up to 92.2 µM
How it was run: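 Cells plated 5 hr at 37 °C, compound added, incubated 16 hr at 37 °C. Caspase-Glo 3/7 reagent followed, 20 min at room temperature, then luminescence read. Activation scored as signal increase; AC50 from Hill fit.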

[20] = at 17.2 µM (top of the series) unless noted

Sequence of 3',5'-cyclic-AMP phosphodiesterase 4B (Homo sapiens) (Q07343 whole entry, looked up): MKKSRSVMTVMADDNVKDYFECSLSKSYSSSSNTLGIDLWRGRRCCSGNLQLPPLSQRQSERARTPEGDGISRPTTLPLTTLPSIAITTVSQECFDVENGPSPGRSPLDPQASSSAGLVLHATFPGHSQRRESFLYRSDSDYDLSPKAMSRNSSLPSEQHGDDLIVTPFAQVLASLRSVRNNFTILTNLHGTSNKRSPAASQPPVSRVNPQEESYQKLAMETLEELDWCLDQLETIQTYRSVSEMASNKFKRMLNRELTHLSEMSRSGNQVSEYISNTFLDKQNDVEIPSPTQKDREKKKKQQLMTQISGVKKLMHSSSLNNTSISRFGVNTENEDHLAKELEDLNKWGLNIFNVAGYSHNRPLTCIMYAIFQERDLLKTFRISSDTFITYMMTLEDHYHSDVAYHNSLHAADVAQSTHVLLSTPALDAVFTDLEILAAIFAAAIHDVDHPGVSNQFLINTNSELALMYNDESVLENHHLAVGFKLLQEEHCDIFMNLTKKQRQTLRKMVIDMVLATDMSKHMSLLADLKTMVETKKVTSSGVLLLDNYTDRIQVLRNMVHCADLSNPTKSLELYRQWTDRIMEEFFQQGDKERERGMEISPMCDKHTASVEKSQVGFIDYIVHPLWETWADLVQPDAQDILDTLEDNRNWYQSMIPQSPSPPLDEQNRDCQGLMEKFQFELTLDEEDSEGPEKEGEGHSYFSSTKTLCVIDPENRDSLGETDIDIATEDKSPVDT
Sequence of Cytochrome P450 1A2 (Homo sapiens) (P05177 whole entry, looked up): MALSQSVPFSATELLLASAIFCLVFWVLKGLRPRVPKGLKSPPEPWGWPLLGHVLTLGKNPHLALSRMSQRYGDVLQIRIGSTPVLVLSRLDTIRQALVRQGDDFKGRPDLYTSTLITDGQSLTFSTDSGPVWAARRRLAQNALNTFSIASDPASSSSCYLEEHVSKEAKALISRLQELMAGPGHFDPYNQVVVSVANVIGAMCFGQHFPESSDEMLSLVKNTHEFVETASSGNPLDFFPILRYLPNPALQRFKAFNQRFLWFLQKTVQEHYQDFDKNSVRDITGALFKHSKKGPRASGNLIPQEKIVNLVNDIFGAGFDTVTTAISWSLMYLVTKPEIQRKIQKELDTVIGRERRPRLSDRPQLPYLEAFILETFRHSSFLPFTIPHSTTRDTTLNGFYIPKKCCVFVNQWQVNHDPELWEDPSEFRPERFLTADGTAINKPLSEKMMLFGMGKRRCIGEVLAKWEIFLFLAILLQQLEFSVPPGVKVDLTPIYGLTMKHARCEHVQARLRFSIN
Sequence of Glucocorticoid receptor (Homo sapiens) (P04150 whole entry, looked up, the tested form may be a part): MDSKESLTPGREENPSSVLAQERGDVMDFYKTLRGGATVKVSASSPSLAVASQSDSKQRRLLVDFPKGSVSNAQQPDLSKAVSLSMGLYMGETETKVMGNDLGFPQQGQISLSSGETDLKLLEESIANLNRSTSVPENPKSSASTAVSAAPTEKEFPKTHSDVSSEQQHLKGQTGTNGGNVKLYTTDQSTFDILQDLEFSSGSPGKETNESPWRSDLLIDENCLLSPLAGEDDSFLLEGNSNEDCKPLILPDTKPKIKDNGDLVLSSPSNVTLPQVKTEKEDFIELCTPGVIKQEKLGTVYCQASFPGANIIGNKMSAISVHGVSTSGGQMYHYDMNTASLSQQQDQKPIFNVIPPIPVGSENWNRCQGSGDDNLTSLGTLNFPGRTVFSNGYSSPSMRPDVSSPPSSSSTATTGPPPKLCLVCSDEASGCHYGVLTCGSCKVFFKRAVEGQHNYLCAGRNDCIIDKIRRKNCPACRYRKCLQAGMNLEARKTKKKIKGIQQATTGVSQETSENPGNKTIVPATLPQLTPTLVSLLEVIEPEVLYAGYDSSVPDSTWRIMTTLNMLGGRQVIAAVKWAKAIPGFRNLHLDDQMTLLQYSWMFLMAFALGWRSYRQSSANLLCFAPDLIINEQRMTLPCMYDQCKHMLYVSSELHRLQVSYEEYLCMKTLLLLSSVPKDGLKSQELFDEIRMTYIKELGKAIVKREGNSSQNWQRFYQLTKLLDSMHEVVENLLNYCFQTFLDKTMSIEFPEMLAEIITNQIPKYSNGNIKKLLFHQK
Sequence of Lysosomal acid glucosylceramidase (Homo sapiens) (P04062 whole entry, looked up): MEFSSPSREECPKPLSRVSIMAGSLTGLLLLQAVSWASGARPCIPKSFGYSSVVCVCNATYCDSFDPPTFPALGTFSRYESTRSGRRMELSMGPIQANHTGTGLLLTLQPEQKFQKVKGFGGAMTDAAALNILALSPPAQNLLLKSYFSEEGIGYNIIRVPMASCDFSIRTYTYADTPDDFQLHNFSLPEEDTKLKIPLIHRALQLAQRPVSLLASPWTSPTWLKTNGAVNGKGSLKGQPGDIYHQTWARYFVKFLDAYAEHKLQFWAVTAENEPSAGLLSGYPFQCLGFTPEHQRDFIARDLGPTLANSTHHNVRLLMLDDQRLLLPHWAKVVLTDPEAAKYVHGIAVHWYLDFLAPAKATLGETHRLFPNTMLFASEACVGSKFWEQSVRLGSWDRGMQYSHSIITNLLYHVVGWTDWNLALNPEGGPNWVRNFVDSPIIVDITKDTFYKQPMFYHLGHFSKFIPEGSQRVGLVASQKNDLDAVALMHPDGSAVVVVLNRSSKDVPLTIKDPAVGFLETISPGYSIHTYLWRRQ

Nc1ccc(S(=O)(=O)Nc2cnc3ccccc3n2)cc1
inactive: Potency [1] > 11.4 µM | outcome [2] | Potency [3] | activity change, negative = inhibition ([4]; at 7.69 µM (top of the series)) -24.5% | activity change, negative = inhibition ([4]; at 17.2 µM (top of the series)) -5.07% | outcome [5] | Potency [6] > 20.6 µM and > 46 µM | Potency [7] > 20.6 µM and > 9.22 µM | Potency [8] | outcome [9]

CC(=O)O[C@]1(C(C)=O)CC[C@H]2[C@@H]3C=C(Cl)C4=CC(=O)CC[C@]4(C)[C@H]3CC[C@@]21C
inactive: outcome [2] | activity change, negative = inhibition [4, 20] -29% | outcome [5]

CC(C)(C)NC[C@H](O)COc1nsnc1N1CCOCC1
inactive: outcome [2] | activity change, negative = inhibition ([4]; at 17.2 µM (top of the series)) 1.16% and 3.92% | activity change, negative = inhibition ([4]; at 38 µM (top of the series)) -1.27% | outcome [5] | Potency [6] > 46 µM and > 20.6 µM | Potency [7] > 46 µM and > 20.6 µM | Potency [8] | outcome [9]

N=C(N)N1CCc2ccccc2C1
inactive: outcome [2] | Potency [3] | activity change, negative = inhibition [4, 20] -7.74% | outcome [5] | Potency [6] > 20.6 µM | Potency [7] > 20.6 µM | Potency [8] | outcome [9]

NS(=O)(=O)Cc1noc2ccccc12
inactive: outcome [2] | Potency [3] | activity change, negative = inhibition [4, 20] -5.42% [at 38 µM] | outcome [5] | Potency [6] > 46 µM | Potency [7] > 46 µM | Potency [8] | outcome [9]

CCOc1ccc(NC(C)=O)cc1
inactive: outcome [2] | Potency [10] > 92 µM | Potency [11] > 92 µM | Potency [12] > 92 µM | Potency [13] > 92 µM | Potency [14] > 92 µM | activity change, negative = inhibition [4, 20] 3.42% | outcome [5] | Potency [6] > 20.6 µM | Potency [7] > 20.6 µM | Potency [8] | Potency [15] | activity change, negative = cytotoxicity [16] -21.8% | viability change, negative = cytotoxic [17] -11.1% | outcome [18] | outcome [9] | outcome [19]

CN(C)CCC[C@@]1(c2ccc(F)cc2)OCc2cc(C#N)ccc21
inactive: outcome [2] | Potency [3] | outcome [5] | Potency [6] > 46 µM | Potency [7] > 46 µM | outcome [9]

C[N+]1(C)CCC(=C(c2ccccc2)c2ccccc2)CC1
inactive: outcome [2] | Potency [3] | outcome [5] | Potency [6] > 20.6 µM | Potency [7] > 20.6 µM | Potency [8] | outcome [9]
